This passage reports growth results from PubChem BioAssay (NCI).

Test systems include DU-145 prostate; K-562 leukemia; MALME-3M melanoma; MDA-MB-231 breast; RXF 393 renal; SF-268 CNS; SF-295 CNS; SF-539 CNS; UACC-257 melanoma; M14 melanoma; HCT-15 colon; HT29 colon; SNB-75 CNS; SNB-19 CNS; U251 CNS; PC-3 prostate; SK-MEL-5 melanoma; UACC-62 melanoma; LOX IMVI melanoma.
Holding throughout (assay): NCI-60 one-dose screen, 48 h (100 = growth as untreated, 0 = no growth, -100 = all killed)
Common to all, as to details: 10 µM unless noted

Molecules are shown by their SMILES. About 83,000 compounds went through this panel and 20% of them were active in at least one assay; those are over-represented in the sample as a whole.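 Method: cells in 96-well plates; compound added at one concentration; 48 h incubation; percent growth measured; values under 10 scored active.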 Unmarked numbers belong to inactive results. Active and inactive are the calls of the source.

Turning to `C=C1C(=O)O[C@H]2[C@H]1CC/C(COC(=O)NCc1ccc(Cn3c(=O)sn(-c4ccc(Cl)cc4)c3=O)cc1)=C\CC[C@@]1(C)O[C@@H]21`, the growth was 18.1% with DU-145 prostate; 6.2% (active) in the assay with K-562 leukemia; 65.2% in the assay on MALME-3M melanoma; 54.7% in the assay with MDA-MB-231 breast; 62% with RXF 393 renal; 83.7% with SF-268 CNS. Further, the growth in the assay with SF-295 CNS was 99.5%; with SF-539 CNS, 90.8%; with UACC-257 melanoma, 72.9%; with M14 melanoma, 59.2%; in the assay with HCT-15 colon, 54.5%; with HT29 colon, 37.8%. Further, the growth in the assay with SNB-75 CNS was 79.7%; in the assay on SNB-19 CNS, 91.9%; with U251 CNS it was 90.2%; in the assay with PC-3 prostate it was 76.2%; with SK-MEL-5 melanoma, 97.6%; in the assay on UACC-62 melanoma it was 76.5%. Besides, the growth in the assay on LOX IMVI melanoma was 58.4%.
As for `COc1cc2c(c(OC)c1)C1c3cc(OC)ccc3NC(=O)N1CC2` (stereo unspecified), the growth was 102% in the assay with DU-145 prostate; 30.8% in the assay with K-562 leukemia; 75.5% with MALME-3M melanoma; 66.5% in the assay on MDA-MB-231 breast; 98.2% with RXF 393 renal; 80.4% with SF-268 CNS. Moreover, the growth in the assay with SF-295 CNS is 74%; with SF-539 CNS, 85.1%; in the assay on UACC-257 melanoma, 90.8%; in the assay on M14 melanoma, 59.4%; in the assay on HCT-15 colon, 49.7%; in the assay on HT29 colon it was 32.3%. The growth in the assay on SNB-75 CNS is 83.2%; in the assay on SNB-19 CNS, 87.5%; with U251 CNS, 74.9%; with PC-3 prostate, 77.7%; in the assay with SK-MEL-5 melanoma it was 82.2%; with UACC-62 melanoma it was 66%. The growth with LOX IMVI melanoma was 89.7%.
As to `COc1ncc(-c2ccc3nc(N)n(-c4ccccc4C(F)(F)F)c(=O)c3c2)cc1S(=O)(=O)Nc1ccc(F)cc1F`, the growth with DU-145 prostate was 32.3%; with K-562 leukemia, 61.5%; with MALME-3M melanoma, 76.2%; in the assay with MDA-MB-231 breast, -11% (active); with RXF 393 renal, 10.6%; with SF-268 CNS it was 46.1%. Besides, the growth is 33.4% in the assay with SF-295 CNS; 6.32% (active) in the assay on SF-539 CNS; 82.5% with UACC-257 melanoma; 8.91% (active) in the assay with M14 melanoma; 29.4% in the assay with HCT-15 colon; 10.8% in the assay with HT29 colon. Besides, the growth is 28.2% in the assay on SNB-75 CNS; 76.1% with SNB-19 CNS; 28.2% in the assay with U251 CNS; 39% with PC-3 prostate; -48.9% (active) with SK-MEL-5 melanoma; 68.8% in the assay on UACC-62 melanoma.
Turning to `CC1(C)CC[C@]2(C(=O)O)CC[C@]3(C)C(=CC[C@@H]4[C@@]5(C)C/C(=C/c6cccnc6)[C@H](O)C(C)(C)[C@@H]5CC[C@]43C)[C@@H]2C1`, the growth in the assay on DU-145 prostate was 5.35% [100 µM] (active); in the assay on K-562 leukemia, 9.27% [100 µM] (active); with MALME-3M melanoma, -30.1% [100 µM] (active); in the assay on MDA-MB-231 breast, -24.3% [100 µM] (active); in the assay on RXF 393 renal it was -37.4% [100 µM] (active); in the assay with SF-268 CNS it was 22.4% [100 µM]. Besides, the growth was -7.25% [100 µM] (active) in the assay with SF-295 CNS; -26.8% [100 µM] (active) with SF-539 CNS; -8.97% [100 µM] (active) with UACC-257 melanoma; 3.32% [100 µM] (active) in the assay on M14 melanoma; -5.12% [100 µM] (active) with HCT-15 colon; -79.4% [100 µM] (active) in the assay with HT29 colon. The growth with SNB-75 CNS is 19.5% [100 µM]; with SNB-19 CNS, 16.6% [100 µM]; with U251 CNS, -8.69% [100 µM] (active); in the assay with PC-3 prostate, 4.87% [100 µM] (active); with SK-MEL-5 melanoma, -77.1% [100 µM] (active); with UACC-62 melanoma, -56% [100 µM] (active). Besides, in the assay on LOX IMVI melanoma, the growth was -87.1% [100 µM] (active).
With `COc1cc2c(=O)[nH]c3cc([N+](=O)[O-])ccc3c2cc1[N+](=O)[O-]`, the growth is 73.4% in the assay on DU-145 prostate; 49.2% in the assay with K-562 leukemia; 50.3% with MALME-3M melanoma; 56% in the assay on MDA-MB-231 breast; 72.2% in the assay with RXF 393 renal; 63.7% in the assay on SF-268 CNS. Besides, the growth in the assay on SF-295 CNS was 47.9%; in the assay with SF-539 CNS it was 45%; in the assay with UACC-257 melanoma, 41.7%; in the assay on M14 melanoma, 76.4%; in the assay with HCT-15 colon it was 46%; in the assay with HT29 colon, 30.6%. The growth in the assay on SNB-75 CNS is 36.5%; in the assay with SNB-19 CNS it was 58.3%; with U251 CNS, 37.8%; in the assay on PC-3 prostate it was 55.2%; in the assay on SK-MEL-5 melanoma, 41.3%; in the assay on UACC-62 melanoma it was 41.4%. The growth with LOX IMVI melanoma is 36.7%.
In the case of `COc1cc2c(c(Br)c1N)-c1cc(Br)c(N)cc1C2=O`, the growth is 79.1% in the assay on DU-145 prostate; 94.9% in the assay with K-562 leukemia; 76.7% with MALME-3M melanoma; 29.2% in the assay with MDA-MB-231 breast; 69.9% in the assay on RXF 393 renal; 61.6% in the assay on SF-268 CNS. Moreover, the growth in the assay with SF-295 CNS was 57.2%; with SF-539 CNS, 37%; in the assay with UACC-257 melanoma, 92.3%; in the assay with M14 melanoma it was 91.1%; with HCT-15 colon, 81.3%; in the assay with HT29 colon it was 86.2%. Further, the growth was 25.9% with SNB-75 CNS; 69.1% in the assay with SNB-19 CNS; 57.3% with U251 CNS; 93.2% in the assay with PC-3 prostate; 56.5% in the assay with SK-MEL-5 melanoma; 74.9% in the assay on UACC-62 melanoma. The growth in the assay with LOX IMVI melanoma was 68.8%.
`Nc1cc(Cl)cc2cccnc12`: the growth in the assay on DU-145 prostate was 109%; with K-562 leukemia, 98.1%; with MALME-3M melanoma, 122%; in the assay on MDA-MB-231 breast, 95.8%; in the assay with RXF 393 renal, 112%; in the assay on SF-268 CNS, 88%. The growth in the assay with SF-295 CNS is 114%; with SF-539 CNS, 98%; in the assay with UACC-257 melanoma it was 127%; in the assay on M14 melanoma, 115%; with HCT-15 colon, 103%; with HT29 colon it was 101%. The growth was 79.9% in the assay with SNB-75 CNS; 109% with SNB-19 CNS; 111% in the assay with U251 CNS; 87.5% in the assay on PC-3 prostate; 101% in the assay on SK-MEL-5 melanoma; 103% in the assay with UACC-62 melanoma.
